# In the library only some 5.2% were active in any assay of this set; here they are far more common.
# Tau fluor counter – Counterscreen qHTS for Inhibitors of Tau Fibril Formation, Fluorescence Polarization | 0.93% of 280,000 active | AID 1463, 2008 | Potency, µM (top dose mostly 57.7 µM), without a hit: at the highest dose activity change, negative = decrease | tau K18 P301L Alexa594 fluorescence, heparin fibrillization; note: potency is the fitted concentration of half-maximal effect; nearly all actives have a fitted effect of over 55% in size
#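 Human K18 P301L tau (15 uM unlabeled plus 0.24 uM Alexa 594-labeled, final) in 100 mM sodium acetate pH 7 was mixed with compound and 20 uM heparin and incubated 6 hr at 37 C.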
# Tau ThT inhib – qHTS for Inhibitors of Tau Fibril Formation, Thioflavin T Binding | AID 1460, 2008 | Potency, µM (series often up to 57.4 µM), for inactives: at the highest dose activity, negative = inhibition, hits mostly inhibitors | 2.1% of 270,000 active | recombinant tau K18 P301L (four-repeat tau fragment), heparin-induced fibrillization, ThT fluorescence; note: potency is the fitted concentration of half-maximal effect; nearly all actives have a fitted effect of over 55% in size
# Target sequence (P10636 561-689 P618L limits assumed): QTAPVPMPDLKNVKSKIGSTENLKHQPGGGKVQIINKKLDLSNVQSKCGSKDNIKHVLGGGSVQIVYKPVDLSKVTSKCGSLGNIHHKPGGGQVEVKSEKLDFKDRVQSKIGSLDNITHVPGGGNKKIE
#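 Heparin-induced fibrillization of the P301L-mutant K18 repeat-domain fragment of human tau was followed by ThT binding in quantitative high-throughput format.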
# Sfp PPTase inh – qHTS Assay for Inhibitors of Bacillus subtilis Sfp phosphopantetheinyl transferase (PPTase) | Biochemical Sfp PPTase activity, qHTS | Potency, µM, without a hit: largest response in the series, negative = inhibition, most hits filed as inhibitors | 3.5% of 310,000 active;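 note: the enzyme is Sfp with the accession as filed and its product quenches rhodamine fluorescence; potency is the fitted concentration of half-maximal effect; 0% = enzyme reaction without inhibitor and -100% = no enzyme wells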
#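 Compounds were incubated with enzyme (final 15 nM) for 15 min at room temperature before substrate addition started the reaction. Fluorescence at 525 nm excitation, 598 nm emission was recorded immediately and after 30 minutes.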
# Coupling enz – qHTS Assay for Inhibitors of Fructose-1,6-bisphosphate Aldolase from Giardia Lamblia: Coupling assay counterscreen. coupling enzyme system counterscreen, AmpLite Red fluorescence. 0.67% of 290,000 active. activity change, negative = inhibition, % at 58.2 µM, hits read low. AID 2472, 2010; in the data active = activity change below about -30%
#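 Compounds tested against the coupling enzymes alone at 57.5 uM final; readout was AmpLite Red fluorescence (525/598 nm) after 20 min at RT.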
# Tau fibril FP – qHTS for Inhibitors of Tau Fibril Formation, Fluorescence Polarization; Microtubule-associated protein tau (Homo sapiens), P10636; Potency, µM (series often up to 57.7 µM), for inactives: at the top dose activity, negative = inhibition, hits mostly inhibitors; AID 1468, 2008; K18 P301L tau heparin fibrillization, Alexa594 FP, 6 h; 0.39% of 280,000 active; note: potency is the fitted concentration of half-maximal effect; nearly all actives have a fitted effect of over 55% in size
#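 Human K18 P301L fragment (15 uM unlabeled plus 0.24 uM Alexa 594-labeled) in 100 mM sodium acetate pH 7 with compound, aggregation induced by 20 uM heparin for 6 hr at 37 C. ThT (30 uM) added for 1 hr, then Alexa 594 FP read.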
# * = called active by the depositor; i = inactive; ? = inconclusive; . = not tested or not shown; [ ] = another dose, or the depositor's remark. Unless noted, calls come from the whole dose curve; as a rule, active = well fitted curve in the direction sought with a large enough effect; inconclusive = small, poorly fitted or top-dose-only effect, or another doubt; inactive = no such curve, though single readings can be large; an effect the other way counts as inactive or inconclusive. Unless noted, % is set by controls: 0 for no effect and ±100 for the full control effect.
SMILES,Tau fluor counter,Tau ThT inhib,Sfp PPTase inh,Coupling enz,Tau fibril FP
O=C(Nc1cccc(Cl)c1)c1ccc(F)c(S(=O)(=O)NCc2ccc3c(c2)OCO3)c1,16µM*[quencher],-14%,7%,3,?
COC(=O)c1c(C)c2c(C)cc3ccccn3c-2c1C(=O)OC,?,13µM*,-6%,-6,17%
COCCn1nnnc1C(c1cc2cccc(C)c2[nH]c1=O)N1CCN(c2ccccc2F)CC1 (stereo not drawn),-2%,?,14µM*,-7,1%
CNc1cc(-c2ccccc2C)ncn1,.,.,79µM*,-1,.
CC1(C)CC(=O)C(=CN2CCOCC2)C(=O)C1,-24%,16µM*,-30%,-1,?
CCOC(=O)c1sc(NC(=O)c2cc(-c3ccccc3)nc3ccccc23)c(C#N)c1C,?,?,40µM*,9,-1%
O=C(CC1N=C2c3ccccc3N=C(SCc3cccc(F)c3)N2C1=O)NCc1cccs1 (stereo not drawn),-10%,-7%,.,.,-1%
COC(=O)c1cnc(SCc2ccc(Cl)cc2)n1C,-6%,-9%,13%,-2,8%
C/C(=N\Nc1ccc([N+](=O)[O-])cc1)c1ccc(-n2nncc2C)cc1,16µM*[quencher],7.1µM*,-1%,0,?
COc1cccc(OCc2nnc(SCC(=O)NCc3ccco3)n2CCc2ccccc2)c1,0%,?,50µM*,6,-1%
O=C(CSc1nnc(-c2cccnc2)n1Cc1ccco1)N1c2ccccc2Sc2ccccc21,-5%,?,3.5µM*,2,6%
O=c1cc(CN2CCN(c3ccc(O)cc3)CC2)nc2scc(-c3ccccc3)n12,-7%,-12%,56µM*,-9,6%
COc1cccc([C@@H]2Oc3ccc(Br)cc3C(=O)[C@H]2OC(=O)N[C@H]2CCCc3ccccc32)c1,-6%,-6%,7%,0,-1%
CCOC(=O)c1[nH]c(C)c(C(=O)NCc2cccc(OC)c2)c1C,-15%,-13%,.,.,-1%
CCc1ccccc1NC(=O)CSc1nc2c(oc3ccccc32)c(=O)n1-c1ccccc1,-17%,-8%,.,.,-11%
Cn1c(N/N=C/c2ccccc2)nc2sc3c(c2c1=O)CCC3,18µM*[quencher],?,-21%,-4,6%
COc1ccc(-c2nc3cnc(N4CCNCC4)nc3n(CCC#N)c2=O)cc1,.,.,6%,2,.
Cc1ccccc1NC(=S)N/N=C/C(C)c1ccccc1 (stereo not drawn),-11%,?,-13%,0,7%
CCOCCCn1c(=N)c(C(N)=S)cc2c(=O)n3cccc(C)c3nc21,2%,-14%,-109%,-45*,-7%
CC(C)c1ccc(NC(=O)c2snc3ccc(Cl)cc23)cc1,?,?,-1%,-4,22µM*
CCCCCCOc1ccc(C(=N)N(CCCC)CCCC)c2ccccc12,.,.,18µM*,.,.
CN(C)/C=C1/NC(=S)NC1=O,-11%,-11%,79µM*,-3,-1%
Cc1cccc(C(=O)N/N=C/c2ccccn2)c1,1%,-6%,45µM*,4,-1%
Cc1ccc(C)c(NC(=O)c2ccc(CN3CC(=O)N4CCCCC4C3=O)cc2)c1 (stereo not drawn),5%,4%,.,.,8%
CN(Cc1ccccc1)C(=O)C1CCN(S(=O)(=O)Cc2ccccc2)CC1,6%,-6%,.,.,-6%
SMILES,Tau fluor counter,Tau ThT inhib,Sfp PPTase inh,Coupling enz,Tau fibril FP
COc1cccc(C(=O)N2CCN(C3CCN(Cc4ccccc4)CC3)CC2)c1OC,1%,-6%,79µM*,1,3%
COc1cccc(N2C(=O)CSC23C(=O)N(CC(=O)Nc2cccc(Cl)c2)c2ccccc23)c1 (stereo not drawn),?,11%,.,.,?
OCC1(CCc2ccccc2)CCN(Cc2cnc(N3CCCC3)s2)CC1,-4%,2%,50µM*,-1,-1%
N=c1n(Cc2ccc(Cl)cc2)c2ccccc2n1CC(O)COc1ccccc1 (stereo not drawn),0%,-17%,-4%,3,-11%
CCOc1ccc(CCNc2ncnc3onc(C)c23)cc1OCC,-9%,-5%,.,.,-3%
S=C(NCC1CCCO1)c1ccc(Br)cc1 (stereo not drawn),.,.,20µM*,1,.
O=C(c1ccc2c(c1)OCO2)C1CCCN(C(=O)Nc2ccc(F)cc2F)C1 (stereo not drawn),-8%,-6%,-6%,4,0%
COc1ccccc1OCC(=O)NNC(=O)CCCC(=O)NNC(=O)COc1ccccc1OC,.,.,-1%,3,.
COc1ccc(-c2nc(C)c(CCNS(=O)(=O)c3cc(C)c(C)cc3C)s2)cc1,-20%,-13%,.,.,4%
CCOc1ccccc1C(=O)N(Cc1ccco1)C1CCS(=O)(=O)C1 (stereo not drawn),-2%,-4%,50µM*,0,2%
NS(=O)(=O)c1ccc(Nc2nc3ccccc3nc2NS(=O)(=O)c2cccc([N+](=O)[O-])c2)cc1,?,11µM*,24%,3,8%
CCOC(=O)c1cnc2c(C)c(Cl)ccc2c1Nc1ccc(N2CCOCC2)cc1,?,?,.,.,1%
O=C(NC1CCCCCC1)C(=S)NCCc1ccccc1,-3%,-9%,14µM*,-4,-5%
CCOc1ccc(C(c2c(O)cc(C)n(CCOC)c2=O)N2CCN(c3ccccc3)CC2)cc1 (stereo not drawn),10%,?,.,.,-4%
Oc1ccc2c(c1)OCC1(O)Cc3cc(O)c(O)cc3C21 (stereo not drawn),?,22µM*,i,-21,?
O=C(Cn1c(=O)n(-c2ccccc2)c(=O)c2c3c(sc21)CCCC3)Nc1ccc(F)cc1F,-7%,16%,.,.,-16%
CC(=O)Nc1ccc(NC(=O)/C=C/c2ccccc2)cc1,-8%,-12%,4%,-3,3%
CN(Cc1ccccc1)S(=O)(=O)c1ccc2[nH]c3c(c2c1)CCCCC3,3.5µM*[quencher],0%,.,.,?
O=C(Nc1ccc2nc(SCC(=O)N3CCCC3)sc2c1)c1cccc(F)c1,?,-3%,.,.,-10%
O=C(COC(=O)[C@H](Cc1c[nH]c2ccccc12)NC(=O)c1ccc(Cl)cc1)Nc1ccc2c(c1)OCO2,8.9µM*[quencher],?,26%,1,-14%
CCOc1ccc(-c2nnc(N(CC)C(=O)C3CCC3)s2)cc1,-3%,-13%,40µM*,2,9%
Cc1cccn2c(=O)cc(COc3ccc(NC(=O)C(C)C)cc3)nc12,7%,3%,.,.,-3%
CC1(C)Cc2c(c(-c3ccco3)nc3sc4c(NCCO)ncnc4c23)CO1,-17%,-6%,50µM*,-3,-1%
COC(=O)c1ccccc1NC(=O)C1CCCN(C(=O)c2cnn(-c3ccc(F)cc3)c2-n2cccc2)C1 (stereo not drawn),-5%,-11%,.,.,0%
COc1ccc(OCC(=O)NC(=S)NNC(=O)COc2ccc(Br)cc2Cl)cc1,-4%,?,22µM*,11,-3%
CC(=O)c1cccc(NC(=O)Cn2c(=O)c(CNc3ccc(C)cc3)cc3cc4c(cc32)OCCO4)c1,18µM*[quencher],-17%,.,.,?
COc1oc(=O)c2cc(N)ccc2c1Cl,.,.,-2%,1,.
CCOC(=O)CSc1nnc(CSc2nc(C)cc(C)n2)n1Cc1ccco1,-2%,-13%,20µM*,3,5%

# Screening data deposited in PubChem BioAssay by National Center for Advancing Translational Sciences (NCATS).
